Data from PubChem BioAssay (NCATS).
Inconclusive results are not listed. Where a call stands in place of a potency, no number is given. The source made the active and inactive calls. The call rests on the fitted dose curve.

Test: Primary qHTS for inhibitors of SARS-S pseudo-typed particle cell entry (AID 1479145); further: nearly all actives have a fitted effect of over 45% in size
Settings: SARS-S pseudotyped particle cell entry, luciferase reporter; series mostly up to 57.1 µM
In the case of `CCCC(=O)O[C@]1(C(=O)CO)CC[C@H]2[C@@H]3CCC4=CC(=O)CC[C@]4(C)[C@H]3[C@@H](O)C[C@@]21C`, the Potency is reported as “inactive”.
With `CCO/C([O-])=N/c1c[n+](N2CCOCC2)no1` the Potency was “inactive”.
For `O=C(O)C(S)C(S)C(=O)O` (stereo unspecified), the Potency was “inactive”.
For `Oc1cccc(O)c1`, the Potency was “inactive”.
With `S=c1nc[nH]c2nc[nH]c12` the Potency was “inactive”.
In the case of `Cc1c(F)c(N2CCNC(C)C2)cc2c1c(=O)c(C(=O)O)cn2C1CC1` (stereo unspecified), the Potency is reported as “inactive”.
In the case of `CC1CCc2c(N3CCC(O)CC3)c(F)cc3c(=O)c(C(=O)O)cn1c23` (stereo unspecified), the Potency is reported as “inactive”.
With `C=CC(N)CCC(=O)O` (stereo unspecified) the Potency was “inactive”.
For `NS(=O)(=O)c1cc2c(cc1Cl)NC(CC1CCCC1)NS2(=O)=O` (stereo unspecified), the Potency was “inactive”.
For `COc1cc2c(Nc3ccc(Br)cc3F)ncnc2cc1OCC1CCN(C)CC1`, the Potency was “inactive”.
For `Nc1c(I)cc(I)c(C(=O)N(CCC(=O)O)c2ccccc2)c1I`, the Potency was “inactive”.
With `CN1C[C@H](C(=O)N[C@]2(C)O[C@@]3(O)[C@@H]4CCCN4C(=O)[C@H](Cc4ccccc4)N3C2=O)C=C2c3cccc4[nH]cc(c34)C[C@H]21` the Potency was “inactive”.
With `CCCCCCCCCCCCCCCC(=O)OC(C)C` the Potency was “inactive”.
With `c1ccc(-c2nc[nH]c2-c2ccccc2)cc1` the Potency was “inactive”.
For `Nc1nc2ccc(OC(F)(F)F)cc2s1`, the Potency was “inactive”.
With `O=c1[nH]c(=O)n([C@H]2CCCO2)cc1F` the Potency was “inactive”.
For `CC(CN(C)C)C(C)(O)Cc1ccc(Cl)cc1` (stereo unspecified), the Potency was “inactive”.
For `CCCCCCCCCCCCCCCCCC(=O)OCC(O)CO` (stereo unspecified), the Potency was “inactive”.
In the case of `c1ccc2c(CC3=NCCN3)cccc2c1`, the Potency is reported as “inactive”.
In the case of `CCCC(=O)O[C@]1(C(=O)COC(=O)CC)CC[C@H]2[C@@H]3CCC4=CC(=O)CC[C@]4(C)[C@H]3[C@@H](O)C[C@@]21C`, the Potency is reported as “inactive”.
For `CC(=O)OCC(=O)[C@@]1(O)[C@H](OC(C)=O)C[C@H]2[C@@H]3CCC4=CC(=O)C=C[C@]4(C)[C@@]3(F)[C@@H](O)C[C@@]21C`, the Potency was “inactive”.
With `CCCC(=O)OCOC(=O)C1=C(C)NC(C)=C(C(=O)OC)C1c1cccc(Cl)c1Cl` (stereo unspecified) the Potency was “inactive”.
For `O=C1O[C@H](CO)[C@@H](O)[C@H](O)[C@H]1O`, the Potency was “inactive”.
With `CC(=O)Nc1ccc(OC(=O)c2ccccc2OC(C)=O)cc1` the Potency was “inactive”.
For `CCN(CC)CCNC(=O)c1cc(S(C)(=O)=O)ccc1OC`, the Potency was “inactive”.
For `O=P(O)(O)C(O)(Cn1ccnc1)P(=O)(O)O`, the Potency was “inactive”.
For `CN1CCC[C@@H]1c1cccnc1`, the Potency was “inactive”.
With `CNC(=O)c1c(I)c(NC(C)=O)c(I)c(C(=O)O)c1I` the Potency was “inactive”.
With `COC(=O)c1cc(Cl)ccc1NS(=O)(=O)C(F)(F)F` the Potency was “inactive”.
With `CC(C(=O)O)c1ccc2c(c1)[nH]c1ccc(Cl)cc12` (stereo unspecified) the Potency was “inactive”.
With `COc1c2occc2cc2ccc(=O)oc12` the Potency was “inactive”.
With `CCOc1cc(CC(=O)N[C@@H](CC(C)C)c2ccccc2N2CCCCC2)ccc1C(=O)O` the Potency was “inactive”.
For `CCOC(=O)c1ccc(N)cc1`, the Potency was “inactive”.
In the case of `CCCCCCCCCCCCSCCOCCO`, the Potency is reported as “inactive”.
In the case of `CS(=O)(=O)c1ccc([C@@H](O)[C@@H](CF)NC(=O)C(Cl)Cl)cc1`, the Potency is reported as “inactive”.
For `CCCCC(CC)COC(=O)c1ccccc1O` (stereo unspecified), the Potency was “inactive”.
With `CC1(C)O[C@H]2CC(=O)OC[C@]23[C@H]2CC[C@@]4(C)[C@H](c5ccoc5)OC(=O)[C@H]5O[C@]54[C@]2(C)C(=O)C[C@@H]13` the Potency was “inactive”.
With `C#C[C@]1(O)CC[C@H]2[C@@H]3CCc4cc(OC5CCCC5)ccc4[C@H]3CC[C@@]21C` the Potency was “inactive”.

Test: Primary qHTS for Huh7 cytotoxicity: counterscreen for inhibitors of MERS-S pseudotyped particle cell entry (AID 1479147)
Settings: cell viability read-out; series mostly up to 57.1 µM
With `CCCC(=O)O[C@]1(C(=O)CO)CC[C@H]2[C@@H]3CCC4=CC(=O)CC[C@]4(C)[C@H]3[C@@H](O)C[C@@]21C` the Potency was “inactive”.
With `CCO/C([O-])=N/c1c[n+](N2CCOCC2)no1` the Potency was “inactive”.
For `O=C(O)C(S)C(S)C(=O)O` (stereo unspecified), the Potency was “inactive”.
For `Oc1cccc(O)c1`, the Potency was “inactive”.
With `S=c1nc[nH]c2nc[nH]c12` the Potency was “inactive”.
With `Cc1c(F)c(N2CCNC(C)C2)cc2c1c(=O)c(C(=O)O)cn2C1CC1` (stereo unspecified) the Potency was “inactive”.
In the case of `CC1CCc2c(N3CCC(O)CC3)c(F)cc3c(=O)c(C(=O)O)cn1c23` (stereo unspecified), the Potency is reported as “inactive”.
With `C=CC(N)CCC(=O)O` (stereo unspecified) the Potency was “inactive”.
With `NS(=O)(=O)c1cc2c(cc1Cl)NC(CC1CCCC1)NS2(=O)=O` (stereo unspecified) the Potency was “inactive”.
With `COc1cc2c(Nc3ccc(Br)cc3F)ncnc2cc1OCC1CCN(C)CC1` the Potency was “inactive”.
With `Nc1c(I)cc(I)c(C(=O)N(CCC(=O)O)c2ccccc2)c1I` the Potency was “inactive”.
For `CN1C[C@H](C(=O)N[C@]2(C)O[C@@]3(O)[C@@H]4CCCN4C(=O)[C@H](Cc4ccccc4)N3C2=O)C=C2c3cccc4[nH]cc(c34)C[C@H]21`, the Potency was “inactive”.
For `CCCCCCCCCCCCCCCC(=O)OC(C)C`, the Potency was “inactive”.
For `c1ccc(-c2nc[nH]c2-c2ccccc2)cc1`, the Potency was “inactive”.
With `Nc1nc2ccc(OC(F)(F)F)cc2s1` the Potency was “inactive”.
In the case of `O=c1[nH]c(=O)n([C@H]2CCCO2)cc1F`, the Potency is reported as “inactive”.
For `CC(CN(C)C)C(C)(O)Cc1ccc(Cl)cc1` (stereo unspecified), the Potency was “inactive”.
For `CCCCCCCCCCCCCCCCCC(=O)OCC(O)CO` (stereo unspecified), the Potency was “inactive”.
For `c1ccc2c(CC3=NCCN3)cccc2c1`, the Potency was “inactive”.
In the case of `CCCC(=O)O[C@]1(C(=O)COC(=O)CC)CC[C@H]2[C@@H]3CCC4=CC(=O)CC[C@]4(C)[C@H]3[C@@H](O)C[C@@]21C`, the Potency is reported as “inactive”.
With `CC(=O)OCC(=O)[C@@]1(O)[C@H](OC(C)=O)C[C@H]2[C@@H]3CCC4=CC(=O)C=C[C@]4(C)[C@@]3(F)[C@@H](O)C[C@@]21C` the Potency was “inactive”.
For `CCCC(=O)OCOC(=O)C1=C(C)NC(C)=C(C(=O)OC)C1c1cccc(Cl)c1Cl` (stereo unspecified), the Potency was “inactive”.
With `O=C1O[C@H](CO)[C@@H](O)[C@H](O)[C@H]1O` the Potency was “inactive”.
In the case of `CC(=O)Nc1ccc(OC(=O)c2ccccc2OC(C)=O)cc1`, the Potency is reported as “inactive”.
In the case of `CCN(CC)CCNC(=O)c1cc(S(C)(=O)=O)ccc1OC`, the Potency is reported as “inactive”.
In the case of `O=P(O)(O)C(O)(Cn1ccnc1)P(=O)(O)O`, the Potency is reported as “inactive”.
With `CN1CCC[C@@H]1c1cccnc1` the Potency was “inactive”.
For `CNC(=O)c1c(I)c(NC(C)=O)c(I)c(C(=O)O)c1I`, the Potency was “inactive”.
For `COC(=O)c1cc(Cl)ccc1NS(=O)(=O)C(F)(F)F`, the Potency was “inactive”.
In the case of `CC(C(=O)O)c1ccc2c(c1)[nH]c1ccc(Cl)cc12` (stereo unspecified), the Potency is reported as “inactive”.
In the case of `COc1c2occc2cc2ccc(=O)oc12`, the Potency is reported as “inactive”.
With `CCOc1cc(CC(=O)N[C@@H](CC(C)C)c2ccccc2N2CCCCC2)ccc1C(=O)O` the Potency was “inactive”.
For `CCOC(=O)c1ccc(N)cc1`, the Potency was “inactive”.
With `CCCCCCCCCCCCSCCOCCO` the Potency was “inactive”.
With `CS(=O)(=O)c1ccc([C@@H](O)[C@@H](CF)NC(=O)C(Cl)Cl)cc1` the Potency was “inactive”.
For `CCCCC(CC)COC(=O)c1ccccc1O` (stereo unspecified), the Potency was “inactive”.
In the case of `CC1(C)O[C@H]2CC(=O)OC[C@]23[C@H]2CC[C@@]4(C)[C@H](c5ccoc5)OC(=O)[C@H]5O[C@]54[C@]2(C)C(=O)C[C@@H]13`, the Potency is reported as “inactive”.
For `C#C[C@]1(O)CC[C@H]2[C@@H]3CCc4cc(OC5CCCC5)ccc4[C@H]3CC[C@@]21C`, the Potency was “inactive”.
